Only some compounds are listed: those with a hit (about 2.3% of all), similar ones and a draw of the others.
CHO-K1 Ca PAM: M1 PAM counterscreen hit in parental CHO-K1 cells | 0.02% of 360,000 active | activation, % at 3 µM | ATP EC20, Fluo-8 calcium fluorescence; 0% at ATP EC20, 100% at ATP max;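 active means activation above the run cutoff, the mean activation of all test compounds plus 3 SD, cut at about 40% in these data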;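 further: peak over basal fluorescence ratio in a 140 s read after ATP addition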
CHRM1 agonist: activates human CHRM1 receptor | CHO-K1 hM1, Fluo-8 calcium fluorescence, agonist mode; 0% DMSO, 100% acetylcholine EC100 | activation, % at 3 µM | 0.33% of 360,000 active | AID 588814;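 active means activation above the run's mean compound activation plus 3 SD, cut at about 16% in these data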;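 further: peak over basal fluorescence ratio within a 140 s kinetic read after compound addition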
Target sequence (P11229 whole entry, looked up): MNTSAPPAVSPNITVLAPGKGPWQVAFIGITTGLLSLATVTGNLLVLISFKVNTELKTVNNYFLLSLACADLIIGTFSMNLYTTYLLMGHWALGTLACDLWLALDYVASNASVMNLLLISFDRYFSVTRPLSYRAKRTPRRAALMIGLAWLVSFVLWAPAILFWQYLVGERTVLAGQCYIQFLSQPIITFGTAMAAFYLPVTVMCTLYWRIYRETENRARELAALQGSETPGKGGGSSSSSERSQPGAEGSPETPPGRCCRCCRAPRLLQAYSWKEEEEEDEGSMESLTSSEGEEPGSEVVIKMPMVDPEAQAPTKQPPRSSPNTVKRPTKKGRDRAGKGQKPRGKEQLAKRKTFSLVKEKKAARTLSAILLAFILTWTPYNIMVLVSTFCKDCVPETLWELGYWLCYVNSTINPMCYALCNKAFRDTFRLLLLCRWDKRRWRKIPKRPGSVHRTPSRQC
CHRM1 PAM: human CHRM1 positive allosteric modulation. P11229. CHO-K1 hM1, Fluo-8 calcium fluorescence, ACh EC20; 0% = ACh EC20, 100% = maximal ACh. 0.088% of 360,000 active. activation, % at 3 µM. AID 588819; in the data active means activation above about 19%, passing the limit was not always enough
CHO-K1 Ca antag: M1 antagonist counterscreen hit in parental CHO-K1 cells; 0.6% of 360,000 active; inhibition, % at 3 µM; ATP-induced calcium, Fluo-8 fluorescence;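 active means inhibition above a per-plate cutoff, the plate's mean sample inhibition plus 3 SD, cut at about 24% in these data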
M1 antag: antagonists of human M1 muscarinic receptor | P11229 | CHO-K1 hM1, Fluo-8 calcium fluorescence, ACh EC80 antagonist | inhibition, % at 3 µM | 1.3% of 360,000 active;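 active means percent inhibition above its own plate's cutoff, namely the mean of that plate's compound wells plus 3 SD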;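 further: peak over basal fluorescence ratio during 140 s after agonist addition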
M1 ag parental: nonselective activator or artifact in parental CHO-K1 cells; Fluo-8 calcium fluorescence; scaled to maximal ATP response, vehicle zero; activation, % at 3 µM; 0.48% of 360,000 active; AID 602248; in the data active means activation above about 15%;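 further: untransfected CHO-K1 host cells lacking M1 receptor as counterscreen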
A number is an active result; n = inactive; x = no result shown; ! = a repeat was not active.

SMILES	CHO-K1 Ca PAM	CHRM1 agonist	CHRM1 PAM	CHO-K1 Ca antag	M1 antag	M1 ag parental
O=C(NCC1CCCO1)c1ccccc1OCc1ccc(Cl)cc1 (centres undefined)	n	n	n	n	n	n
C[C@@]12C(=O)Nc3cc(Cl)ccc3C(=O)N1[C@H]1c3ccccc3OC[C@@H]1[C@@H]2c1ccccc1	n	n	n	n	33	n
COCc1c(C(=O)OCC(=O)NCc2ccco2)oc2ccccc12	n	n	n	24	n	n
CC1(C)CC(=O)C2=C(C1)Nc1ccccc1[S@]2=O	n	n	n	n	n	n
CS(=O)(=O)N(CC(=O)N1CCCC1)c1ccc(Cl)cc1	n	n	n	n	n	n
Nc1ccc(-c2nc3ccc(C(=O)O)cc3s2)cc1	n	n	n	n	n	n
O=C(C[C@H]1C/C=C\C[C@H](Cc2ccc(F)cc2)C(=O)O[C@@H](c2ccccc2)CNC1=O)NCCO	n	n	n	n	n	n
CC(C)(C)NC(=O)CN(Cc1cccs1)C(=O)CCN1CCc2ccccc21	n	n	n	n	n	n
O=C(Nc1ccc(CN2CCOCC2)cc1)c1ccc(-c2cccc(Cl)c2)o1	n	n	n	n	n	n
CC(C)CC1Nc2ncnc(N3CCN(c4ccccn4)CC3)c2N(Cc2ccccc2)C1=O (centres undefined)	n	n	n	n	37.9!	n
O=C(Nc1ccncc1)c1cc(C2CCCCN2C(=O)CCCc2ccccc2)on1 (centres undefined)	n	n	n	n	n	n
COc1cc(OC)cc(C2=Cc3ccc(OC)cc3C(CC(C)=O)N2c2ccc(C#CC3(O)CCCCC3)cc2)c1 (centres undefined)	n	x	x	n	x	n
Cc1ccc2nc(N(CCCN(C)C)C(=O)c3ccc(S(=O)(=O)N4CCCCCC4)cc3)sc2c1	n	n	n	n	n	n
O=C1COc2ccc(S(=O)(=O)CCC(=O)N3CCN(c4cccc(C(F)(F)F)c4)CC3)cc2N1	n	n	n	n	n	17.0
CCOc1ccc(C(=O)NC2CC3CCCC(C2)N3Cc2ccccc2)cc1 (centres undefined)	n	n	n	n	38	n
CCc1cc(C(=O)Nc2cc(S(=O)(=O)N(CC)CC)ccc2N2CCN(C)CC2)sc1C	n	n	n	n	n	n
COc1ccc(N2CCN(C(=O)CN3CCN(C(c4ccccc4)c4ccccc4)CC3)CC2)cc1	n	n	n	n	64.6	n
O=C(COC(=O)c1ccccc1F)Nc1ccc(S(=O)(=O)N2CCOCC2)cc1	n	n	n	n	n	n
C=CCc1ccc(OCCCCOc2ccc(C(=O)O)cc2)c(OC)c1	n	n	n	n	n	n
COc1cc(NC(=O)COc2cc(C)cc3oc(=O)cc(C)c23)cc(OC)c1OC	n	n	n	n	n	n
NC(=S)NNC(=O)C12CC3CC(CC(C3)C1)C2	n	29	n	n	23	19
Cn1cccc1/C=C1\CC(C(C)(C)C)C/C(=C\c2cccn2C)C1=O (centres undefined)	n	n	n	24.5	n	n
Oc1ccc(CCNc2ncnc3ccc(Cl)cc23)cc1	n	n	n	n	n	15.5
CN(C)CC(O)COc1cc2ccccc2cc1C(=O)N1CCCCC1 (centres undefined)	n	n	n	n	33	n
Cn1ccnc1C1CCCCN1Cc1nc(Cc2cccc(C(F)(F)F)c2)no1 (centres undefined)	n	n	n	n	54	n
SMILES	CHO-K1 Ca PAM	CHRM1 agonist	CHRM1 PAM	CHO-K1 Ca antag	M1 antag	M1 ag parental
O=C(CN1CCCCCC1)Nc1ccc(Oc2ccccc2)cc1	n	n	n	n	42.0	n
COc1ccccc1-c1sc2cc3c(cc2c1-c1ccc(OCCN2CCOCC2)cc1)OCO3	n	n	n	n	24.6	n
O=C1N/C(=C/c2cccn2-c2ccc(F)cc2)C(=O)N1Cc1ccccc1F	n	n	n	24.8	n	n
COc1ccc2c(COC(=O)CNS(=O)(=O)c3ccccc3)cc(=O)oc2c1	n	n	n	n	n	n
COc1ccc(C(CNC(=O)CCNS(=O)(=O)c2ccc(C)cc2)N2CCOCC2)cc1 (centres undefined)	n	n	n	n	n	n
Cc1ccc(-c2nnc(N3CCN(C(=O)COc4cccc(C)c4)CC3)c3ccccc23)cc1	n	n	n	n	n	n
CCOc1ccc(C(=O)NC2CCN(C(=O)Nc3ccc(F)cc3)CC2)cc1	n	n	n	n	n	n
O=C(CCN1C(=O)c2ccccc2C1=O)N(CCO)Cc1ccccc1	n	n	n	n	101.5	n
CCCCC(=O)OCC(=O)c1cc(C)n(-c2c(C)n(C)n(-c3ccccc3)c2=O)c1C	n	n	n	n	n	n
CCn1c(N2CCN(C(=S)NC)CC2)nc2ccccc21	n	n	n	n	n	n
COc1cc(C)ccc1OCc1cc(C(=O)N2CCN(C)C[C@@H]2c2ccccc2)no1	n	n	n	n	n	n
COc1ccccc1CNc1nc(NCc2cccc(OC)c2OC)c2sccc2n1	n	n	n	n	n	n
OC(CN1c2ccccc2Sc2ccccc21)Cn1nnc2ccccc21 (centres undefined)	n	n	n	n	n	n
COc1ccc(OCC(=O)Nc2ccc(N3CCOCC3)c(Cl)c2)cc1	n	n	n	n	n	n
Cc1nnc(N2CCCC(C(=O)NCc3cccc(F)c3)C2)c2nn(-c3ccccc3)c(C)c12 (centres undefined)	n	n	n	n	n	n
COc1ccc2cc1Oc1ccc(cc1)C[C@H]1c3c(cc4c(c3Oc3cc5c(cc3OC)CCN(C)[C@@H]5C2)OCO4)CCN1C	n	n	n	n	n	n
CC1CCN(C(=O)C2CCCN(S(=O)(=O)c3ccc4c(c3)CC(C)N4C(=O)C3CC3)C2)CC1 (centres undefined)	n	n	n	n	n	n
COc1cc(C(=O)NCc2cccnc2)ccc1OCC(=O)Nc1cccc(C(F)(F)F)c1	n	n	n	n	n	17
CCn1ccnc1CN1CCC(CO)(CCOc2ccccc2)CC1	n	n	n	n	n	n
CC(C)(C#CC(O)(c1ccccc1)c1ccccc1)N1CCCC1	n	n	n	n	99.2	n
O=C1c2ccccc2C(=O)N1c1ccc(S(=O)(=O)N2CCCCC2)cc1	n	n	n	n	n	n
O=C(COc1cc(F)ccc1[N+](=O)[O-])N1N=C(c2cccs2)CC1c1ccco1 (centres undefined)	n	n	n	n	n	n
COc1ccc(/C=C/CN2CCC(CO)(Cc3ccccc3Cl)CC2)cc1	n	n	n	n	31	n
COc1cccc(CN2CCN(Cc3[nH]c4ccccc4c3C)CC2CCO)c1 (centres undefined)	n	n	n	n	n	22
